# Assay results as given in PubChem BioAssay (NCATS).
# Results filed as inconclusive are left out. Values without a mark were called inactive. Active and inactive are the calls of the source. Calls follow the shape of the dose curve; as a rule, active = well fitted cell-killing curve with a large enough effect; inconclusive = small, poorly fitted or top-dose-only effect, or effect the other way; inactive = no such curve, though single readings can be large or run the other way.
# Test: Quantitative High-Throughput drug screen in 47 multiple myeloma cell lines against the NCATS MIPE library collection: L363_DSMZ cell viability assay (AID 1918984)
# Details: L363 myeloma viability, CellTiter-Glo ATP luminescence, 48 h; series mostly up to 45.8 µM
# In short: (§1)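 Viability after 48 h drug exposure was measured as ATP-dependent luminescence. Cells, 500 per well, sat at 37 °C under 5% CO2; DMSO wells set 100%, media-only wells 0%.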
# Also: nearly all actives have a fitted effect of over 40% in size.
# Potency is read from the fitted curve at half-maximal effect.
row,SMILES,Potency
1,NC(=O)N1CCC(CC(=O)N2CCC([C@H]3c4ncc(Br)cc4CCc4cc(Cl)cc(Br)c43)CC2)CC1,4.18 µM (active)
2,CC(C)NC[C@@H](C(=O)N1CCN(c2ncnc3c2[C@H](C)C[C@H]3O)CC1)c1ccc(Cl)cc1,0.0372 µM (active)
3,C[C@H](NCc1ccc(OCc2cccc(F)c2)cc1)C(N)=O,1.48 µM (active)
4,O=C(c1ccc(F)cc1)N1CCC[C@H](c2nc(-c3ccc(F)cc3)no2)C1,inactive
5,COc1cccc2c1C(=O)c1c(O)c3c(c(O)c1C2=O)C[C@@](O)(C(=O)CO)C[C@@H]3O[C@H]1C[C@H](N)[C@H](OC2CCCCO2)[C@H](C)O1 (stereo partly drawn),inactive
6,Nc1nc(N)c2nc(-c3cccc(O)c3)c(-c3cccc(O)c3)nc2n1,3.72 µM (active)

# Test: Quantitative High-Throughput drug screen in 47 multiple myeloma cell lines against the NCATS MIPE library collection: KMS34_JCRB cell viability assay (AID 1918985)
# Details: KMS34 myeloma viability, CellTiter-Glo ATP luminescence, 48 h; series mostly up to 45.8 µM
# In short: as §1
SMILES,Potency,"viability, percent of control"
Cc1cc(O)c2c(c1)C(=O)c1cccc(O)c1C2=O,inactive,–
CCC(C(=O)O)C1CCC(C)C(C(C)C(O)C(C)C(=O)C(CC)C2OC3(C=CC(O)[C@@]4(CC[C@](C)(C5CC[C@@](O)(CC)C(C)O5)O4)O3)C(C)CC2C)O1 (stereo partly drawn),6.62 µM (active),–
CC(=O)[C@]1(O)Cc2c(O)c3c(c(O)c2[C@@H](O[C@H]2C[C@H](N)[C@@H](O)[C@H](C)O2)C1)C(=O)c1ccccc1C3=O,0.235 µM (active),–
COc1cc(C=CC(=O)CC(=O)C=Cc2ccc(O)c(OC)c2)ccc1O,6.79 µM (active),–
CN(CC(=O)N(Cc1ccc(C2CCCCC2)cc1)c1ccc(C(=O)O)c(O)c1)S(=O)(=O)c1c(F)c(F)c(F)c(F)c1F,20.9 µM (active),–
CC(C)(C)[C@H](NC(=O)c1ccc(N)c(Cl)c1)C(=O)N1CCC[C@@H]1C(=O)N[C@H](C#N)CC(=O)O,–,103% [at 3.51 µM]
Cn1cnc(=N)c2[nH]cnc21,0.132 µM (active),–
COc1ccc2c(c1OC)C(=O)OC2[C@H]1c2c(cc3c(c2OC)OCO3)CCN1C (stereo partly drawn),0.0372 µM (active),–
C[C@@H]1CC[C@@]2(OC1)OC1CC3C4CC=C5CC(O)CCC5(C)C4CCC3(C)C1[C@@H]2C (stereo partly drawn),inactive,–
C#C[C@]1(O)CC[C@@H]2[C@@H]3CCC4=CC(=O)CC[C@@H]4[C@H]3CC[C@@]21CC,inactive,–
COc1ccc(S(=O)(=O)Nc2cccnc2Nc2ccc(O)cc2)cc1,0.0469 µM (active),–
C=C(C)[C@@H]1CC[C@]2(C(=O)O)CC[C@]3(C)[C@H](CC[C@@H]4[C@@]5(C)CC[C@H](O)C(C)(C)[C@@H]5CC[C@]43C)[C@@H]12,inactive,–
CC(=O)OCC(=O)[C@@]1(O)CC[C@H]2[C@@H]3CCC4=CC(=O)CC[C@]4(C)[C@@H]3C(=O)C[C@@]21C,inactive,–
CC(=O)SCC(Cc1ccccc1)C(=O)NCC(=O)OCc1ccccc1 (stereo not drawn),2.35 µM (active),–
C[C@H](CCC(=O)O)[C@H]1CC[C@H]2[C@@H]3[C@H](O)C[C@@H]4C[C@H](O)CC[C@]4(C)[C@@H]3CC[C@]12C,inactive,–
CCOc1cc2ncc(C#N)c(Nc3ccc(OCc4ccccn4)c(Cl)c3)c2cc1NC(=O)C=CCN(C)C,10.5 µM (active),–
c1cc(CN2CCCNCCNCCCNCC2)ccc1CN1CCCNCCNCCCNCC1,inactive,–
C=CC(=O)N1CCc2ccc(-n3c(=O)ccc4cnc5ccc(-c6cnn(C)c6)cc5c43)cc21,0.935 µM (active),–
NC[C@H]1O[C@H](O[C@H]2[C@@H](O)[C@@H](O[C@H]3O[C@H](CO)[C@@H](O)[C@H](N)[C@@H]3O)[C@H](N)C[C@@H]2N)[C@H](N)C[C@H]1O,inactive,–
N#CNC(=NCCCCCCOc1ccc(Cl)cc1)Nc1ccncc1,0.0148 µM (active),–
C[C@H]1COc2c(N3CCN(C)CC3)c(F)cc3c(=O)c(C(=O)O)cn1c23,inactive,–
Oc1cc(-c2nc(-c3ccccc3)[nH]c2-c2ccncc2)ccc1Cl,16.6 µM (active),–
O=c1[nH]c(=O)n([C@H]2C[C@@H](O)[C@@H](CO)O2)cc1C=CBr,inactive,–
COC[C@H](NC(=O)c1cnc(C)s1)C(=O)N[C@@H](COC)C(=O)N[C@@H](Cc1ccccc1)C(=O)[C@@]1(C)CO1,0.0743 µM (active),–
CN(C)CCN1C(=O)c2cccc3cc(N)cc(c23)C1=O,23.5 µM (active),–
CCNC(=O)Nc1ccc(-c2nc3c(c(N4CCOC[C@H]4C)n2)CCN(C2COC2)C3)cc1,1.05 µM (active),–
COC(=O)[C@H](CCCN=C(N)N)NS(=O)(=O)c1ccc(C)cc1,inactive,–
